This is an account of results in PubChem BioAssay (NCATS).

One test deals with MKL-1. Nature of the test: qHTS assay to identify novel small-molecules to repurpose for Merkel cell carcinoma treatment (AID 1296009). Also: nearly all actives have a fitted effect of over 60% in size. The conditions noted are these: MCC and control cell lines, CellTiter-Glo viability, 72 h; series mostly up to 46 µM. In outline:
(§1)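 qHTS format: cells treated with library compounds in DMSO across 8 (NPC) or 11 (MIPE) concentrations. Readout after 72 hr at 37 degree celsius was CellTiter-Glo luminescence.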
Background: Quantitative high-throughput screening tests each substance at several concentrations.

The next test relates to MKL-2. Described as above. The conditions noted are these: MCC and control cell lines, CellTiter-Glo viability, 72 h; series mostly up to 46 µM. An outline of the steps:
as §1

The test system of another test is UISO. The description is as above. The conditions noted are these: MCC and control cell lines, CellTiter-Glo viability, 72 h; series mostly up to 46 µM. In outline:
as §1
A general note: In ATP-based viability assays light output follows the ATP content of the culture.

Another test relates to C33A. Nature of the test: Primary qHTS to identify gynecologic anti-cancer compounds using libraries of approved drugs and bioactive compounds (AID 1345084). Also: nearly all actives have a fitted effect of over 55% in size. Particulars: Gynecologic cancer cell panel viability, ATPlite luminescence, 48 h; series mostly up to 57.5 µM. In outline:
(§2)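 Five-point cytotoxicity, 48 h drug exposure at 37 C, 5% CO2, on cells seeded 16 h beforehand. ATP content read by ATPlite luminescence.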

Another test relates to HeLa. Described as above. Particulars: Gynecologic cancer cell panel viability, ATPlite luminescence, 48 h; series mostly up to 57.5 µM. In outline: as §2
Another test deals with Hek293T. Described as above. Particulars: Gynecologic cancer cell panel viability, ATPlite luminescence, 48 h, control line for the selectivity index; series mostly up to 57.5 µM. An outline of the steps: as §2
The next test deals with JEG-3. The description is as above. The conditions noted are these: Gynecologic cancer cell panel viability, ATPlite luminescence, 48 h; series mostly up to 57.5 µM. In outline:
as §2

In another test the test system is PA-1. Described as above. Particulars: Gynecologic cancer cell panel viability, ATPlite luminescence, 48 h; series mostly up to 57.5 µM. An outline of the steps:
as §2

The subject of another test is SKOV3. The description is as above. The conditions noted are these: Gynecologic cancer cell panel viability, ATPlite luminescence, 48 h; series mostly up to 57.5 µM. In outline: as §2
Another test relates to Tov-21-G. Described as above. The conditions noted are these: Gynecologic cancer cell panel viability, ATPlite luminescence, 48 h; series mostly up to 57.5 µM. An outline of the steps:
as §2

For a further test, the system named is Tov112D. The description is as above. Particulars: Gynecologic cancer cell panel viability, ATPlite luminescence, 48 h; series mostly up to 57.5 µM. An outline of the steps: as §2
The next test deals with WaGa. The test can be described thus: qHTS assay to identify novel small-molecules to repurpose for Merkel cell carcinoma treatment (AID 1296009). Also: nearly all actives have a fitted effect of over 60% in size. Particulars: MCC and control cell lines, CellTiter-Glo viability, 72 h; series mostly up to 46 µM. In outline: as §1
Test [1] is described as follows: qHTS assay to identify inhibitors of the type 1 interferon - major histocompatibility complex class I in skeletal muscle: Counter screen cell viability and HiBit confirmation (AID 1347412). Also: nearly all actives have a fitted effect of over 60% in size. The conditions noted are these: iHSKM muscle cells + IFN-b, HiBiT or CellTiter-Glo, 24 h; Potency: HiBiT; Viability, at 45.9 µM (top of the series). In outline: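 CRISPR HLA-B*08:01-HiBit immortalized human myoblasts (C25cl48) stimulated with 4 ng/ml IFN-beta and compounds (12-point 1:3, top 46 uM final) for 24 h at 37 C. Duplicate plates read by HiBit lytic luminescence or CellTiter Glo ATP.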

A further test deals with OV90. Nature of the test: Primary qHTS to identify gynecologic anti-cancer compounds using libraries of approved drugs and bioactive compounds (AID 1345084). Also: nearly all actives have a fitted effect of over 55% in size. Particulars: Gynecologic cancer cell panel viability, ATPlite luminescence, 48 h; series mostly up to 57.5 µM. In outline: as §2
Another test has as its system CASKI. The test is described as above. The conditions noted are these: Gynecologic cancer cell panel viability, ATPlite luminescence, 48 h; series mostly up to 57.5 µM. In outline:
as §2

Another test has as its system Es-2. The test is described as above. The conditions noted are these: Gynecologic cancer cell panel viability, ATPlite luminescence, 48 h; series mostly up to 57.5 µM. An outline of the steps:
as §2

Results filed as inconclusive are left out. Calls of active or inactive are those of the source. Calls follow the shape of the dose curve; as a rule, active = well fitted curve in the direction sought with a large enough effect; inconclusive = small, poorly fitted or top-dose-only effect, or another doubt; inactive = no such curve, though single readings can be large; an effect the other way counts as inactive or inconclusive.
Potency is read from the fitted curve at half-maximal effect.

Take `Oc1cc(-c2nc(-c3ccccc3)[nH]c2-c2ccncc2)ccc1Cl`: the Potency result in the test with MKL-1, in the test on MKL-2, in the test on UISO, in the test on C33A, in the test on HeLa and with Hek293T was “inactive” in each case. For the same compound, the Potency entry in the test on JEG-3, in the test on PA-1, in the test on SKOV3 and with Tov112D was “inactive” throughout. Also, the Potency in the test on Tov-21-G is 17.8 µM (active).
With `CC(=O)NCC(=O)N1[C@H]2CC[C@H]1c1cc(Nc3ncc(C(F)(F)F)c(NC4CCC4)n3)ccc12`, the Potency with MKL-1 is 0.209 µM (active); in the test with MKL-2, 23.5 µM (active); in the test on UISO, 7.43 µM (active); with WaGa it was 0.264 µM (active).
In the case of `Cn1cc(C2=C(c3c4n(c5ccccc35)CCC(CN)C4)C(=O)NC2=O)c2ccccc21` (configuration not stated), the Potency with MKL-1, in the test with MKL-2 and with WaGa was 20.9 µM (active) throughout.
For `COc1cc(OC)c(C=CS(=O)(=O)Cc2ccc(OC)c(NCC(=O)O)c2)c(OC)c1`, the Potency with MKL-2 was 0.0935 µM (active).
Consider `CN(C)CCN1C(=O)c2cccc3cc(N)cc(c23)C1=O`, for which the Potency in the test with MKL-1 is 14.8 µM (active); in the test on MKL-2 it was 18.7 µM (active); with UISO, 7.43 µM (active); with WaGa, 9.35 µM (active); in [1] it was 8.83 µM (active).
As for `COc1cc2c(Nc3ccc(Cl)c(Cl)c3F)ncnc2cc1OCC1C[C@@H]2CN(C)C[C@H]2C1`, the Potency in the test with MKL-1 is 7.43 µM (active); in the test with UISO, 4.18 µM (active); in the test with WaGa, 18.7 µM (active).
On to `COc1ccc(C=Cc2cc(OC)c(OC)c(OC)c2)cc1NC(=O)[C@H](N)CO`, for which the Potency in the test with MKL-2 is 0.0066 µM (active); in the test with UISO, 0.0053 µM (active).
`CNC(=O)c1ccc(Nc2cc(Nc3ccccc3S(=O)(=O)C(C)C)c3cc[nH]c3n2)nc1`: the Potency in the test on MKL-1 was 2.64 µM (active); with MKL-2, 7.43 µM (active); in the test with UISO, 5.9 µM (active); in the test with WaGa it was 4.18 µM (active).
The matching figures for `CO[C@@H]1[C@@H](O)[C@H](O)[C@@H](n2c3c(Cl)cccc3c3c4c(c5c6cccc(Cl)c6[nH]c5c32)C(=O)NC4=O)O[C@@H]1CO`: 0.332 µM (active), 0.935 µM (active), 0.264 µM (active) and 0.166 µM (active).
Take `C=C1C(=CC=C2CCC[C@]3(C)[C@@H]([C@H](C)CCCC(C)(C)O)CC[C@@H]23)C[C@@H](O)C[C@@H]1O`: the Potency with MKL-1 is 16.6 µM (active); in the test with MKL-2, 6.62 µM (active); in the test on WaGa, 1.48 µM (active).
Consider `COc1cc(C=CC(=O)CC(=O)C=Cc2ccc(O)c(OC)c2)ccc1O`, for which the Potency in the test on MKL-1 was 10.8 µM (active); with MKL-2 it was 8.55 µM (active); with UISO it was 21.5 µM (active); in the test with WaGa it was 9.59 µM (active).
With `COc1ccc(C[C@@H](C)[C@@H](C)Cc2ccc(OC)c(OC)c2)cc1OC`, the values for the Potency in the test on MKL-2, in the test with UISO and in the test on WaGa were 3.72 µM (active), 1.32 µM (active) and 0.833 µM (active), respectively.
With `COc1cc(C(=O)NC2CCN(C)CC2)ccc1Nc1ncc2c(n1)N(C1CCCC1)CCC(=O)N2C(C)C`, the Potency was 2.35 µM (active) in the test with MKL-1 and 1.87 µM (active) in the test with WaGa.
`CCc1ccc(C(=O)Nc2cc(CN3CCN(C)CC3)cc(C(F)(F)F)c2)cc1C#Cc1cnc2ccnn2c1`: the Potency in the test with MKL-2 was 18.7 µM (active); in [1], 24.9 µM (active). Moreover, the Potency result in the test with OV90 is “inactive”.
Regarding `Cc1[nH]c(C=C2C(=O)Nc3ccccc32)c(C)c1CCC(=O)O`, the Potency in the test on MKL-1 was 0.372 µM (active); with UISO, 0.469 µM (active); in the test with WaGa, 0.187 µM (active).
On to `COc1cc(O)c2c(c1)C1OC1C[C@H](O)[C@H](O)C(=O)C=CC[C@H](C)OC2=O` (some centres not stated), for which the results for the Potency (in the test on UISO; in test [1]) were 20.9 µM (active) and 8.83 µM (active), respectively.
`O=C(NC1CC1)c1cccc(-c2ccc3c(NC(=O)C4CC4)n[nH]c3c2)c1`: the Potency result in the test on MKL-2 was “inactive”.
With `CCN(CC)Cc1ccc2cc(COC(=O)Nc3ccc(C(=O)NO)cc3)ccc2c1`, the Potency in the test on MKL-1 is 1.87 µM (active); in the test on MKL-2 it was 0.59 µM (active); in the test on UISO it was 3.72 µM (active); with WaGa, 0.526 µM (active); in the test on C33A, 3.55 µM (active); with CASKI it was 6.31 µM (active). Also, the Potency in the test with Es-2 was 6.31 µM (active); in the test with HeLa, 6.31 µM (active); in the test on Hek293T, 10 µM (active); with JEG-3 it was 3.55 µM (active); in the test on OV90, 1 µM (active); with PA-1, 1.78 µM (active). Besides, the figures for the Potency with Tov-21-G and in the test with Tov112D were 7.94 µM (active) and 7.08 µM (active), respectively.
